Reference: PubChem BioAssay AID1211 (NMMLSC, 2008)
Activity calls are given as the source filed them. How the calls were made is not given here.

Each molecule was assayed against Estrogen receptor (Homo sapiens) (UniProt P03372) (assay: ERalpha ligand binders by competition, primary screen, cell-based, Cos7 ERalpha-GFP, flow cytometry (AID 1211;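 further: 0% = DMSO vehicle wells and 100% = no E2-Alexa633 signal left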)). Settings: fluorescent ligand competition, at 10 µM, active compounds read high.
Sequence of Estrogen receptor (Homo sapiens) (P03372 whole entry, looked up): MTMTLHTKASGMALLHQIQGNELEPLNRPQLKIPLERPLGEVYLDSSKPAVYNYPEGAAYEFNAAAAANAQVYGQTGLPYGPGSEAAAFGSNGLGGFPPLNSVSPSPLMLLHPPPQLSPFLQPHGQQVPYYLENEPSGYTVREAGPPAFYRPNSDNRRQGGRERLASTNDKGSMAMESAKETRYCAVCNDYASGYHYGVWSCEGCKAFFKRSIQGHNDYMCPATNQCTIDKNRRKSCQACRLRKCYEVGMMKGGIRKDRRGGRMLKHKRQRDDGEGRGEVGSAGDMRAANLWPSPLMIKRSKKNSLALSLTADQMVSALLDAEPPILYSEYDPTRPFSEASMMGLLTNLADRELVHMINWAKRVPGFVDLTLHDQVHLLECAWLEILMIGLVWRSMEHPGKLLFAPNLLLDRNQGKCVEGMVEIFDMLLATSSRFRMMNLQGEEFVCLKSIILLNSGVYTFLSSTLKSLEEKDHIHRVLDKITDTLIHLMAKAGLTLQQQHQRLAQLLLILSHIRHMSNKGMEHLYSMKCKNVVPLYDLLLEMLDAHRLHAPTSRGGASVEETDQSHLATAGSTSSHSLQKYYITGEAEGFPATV

Row | SMILES | inhibition of ligand binding
1 | CC(=O)NC12CC3CC(C1)CC(C(=O)OCC(=O)Nc1ncc(Cl)c(C)c1Cl)(C3)C2 | 21% (inactive)
2 | Cc1cc(C)c2c(c1)[C@@H]1C=CC[C@@H]1[C@H](c1ccc(S(=O)(=O)N3CCOCC3)cc1)N2 | 66% (active)
3 | CC1Cc2ccccc2N1C(=O)CSc1nnc(-c2ccc(S(=O)(=O)N3CCCC3)cc2)o1 (stereo not drawn) | 56% (inactive)
4 | COc1ccc2[nH]c3c(c2c1)CCNC3C1CC=C(C)CC1 (stereo not drawn) | 0% (inactive)
5 | Cn1cccc1/C=C1\SC(=O)N(c2ccc(O)cc2)C1=O | 45% (inactive)
6 | CCOc1cc2c(cc1OCC)C(C(CC)CC)NCC2 (stereo not drawn) | 0% (inactive)
7 | CCSc1nc2c(cnn2-c2ccc(C)cc2)c(=O)[nH]1 | 22% (inactive)
8 | COc1ccc(OC)c(C2Nc3c(Cl)ccc(C(=O)O)c3C3C=CCC32)c1 (stereo not drawn) | 0% (inactive)
9 | COc1cc([N+](=O)[O-])cc2c1NC(c1ccc(Br)cc1)C1CC=CC21 (stereo not drawn) | 0% (inactive)
10 | Cc1cc(C(C)CO)cc(C(C)(C)C)c1O (stereo not drawn) | 21% (inactive)
11 | CC1(C)Cc2[nH]c(=O)c(C(=O)O)cc2CO1 | 2% (inactive)
12 | Oc1ccc(C=Nc2ccc(N3CCOCC3)cc2)c(O)c1 | 30% (inactive)
13 | CCCc1cc(=O)oc2c(C)c(OC3CCCCC3=O)ccc12 (stereo not drawn) | 0% (inactive)
14 | COc1cc([N+](=O)[O-])cc2c1NC(c1ccc(Cl)cc1)C1CC=CC21 (stereo not drawn) | 46% (inactive)
15 | CCOc1ccc(NS(=O)(=O)c2ccc3c(c2)[C@H]2C=CC[C@H]2[C@@H](c2cccc([N+](=O)[O-])c2)N3)cc1 | 0% (inactive)
16 | O=C(O)c1cc(-c2ccc(O)cc2)nc2ccccc12 | 5% (inactive)
17 | O=c1oc2cc(O)ccc2c2c1CCC2 | 0% (inactive)
18 | Cc1ccc2c(c1)[C@H]1OCC[C@H]1[C@@H](c1ccncc1)N2 | 34% (inactive)
19 | Fc1ccc2c(c1)[C@H]1OCC[C@H]1[C@@H](c1ccco1)N2 | 34% (inactive)

Row | SMILES | inhibition of ligand binding
20 | CCc1cc2c3c(c(=O)oc2cc1OC)CCCC3 | 0% (inactive)
21 | CCOc1cc2c(c([N+](=O)[O-])c1)NC(c1ccc(Cl)cc1)C1CC=CC21 (stereo not drawn) | 0% (inactive)
22 | Cc1nn(-c2ccc(Cl)cc2)c2sc(C(=O)N3CCN(c4ccccn4)CC3)cc12 | 50% (inactive)
23 | COC(=O)c1ccc(OCc2c(C)noc2C)cc1 | 22% (inactive)
24 | CCC(Oc1ccc2c3c(c(=O)oc2c1C)CCC3)C(=O)OC (stereo not drawn) | 15% (inactive)
25 | Cc1ccc(S(=O)(=O)Cc2ccc(C(=O)O)o2)cc1 | 34% (inactive)
26 | COc1ccc(NS(=O)(=O)c2ccc3c(c2)[C@H]2C=CC[C@H]2[C@@H](c2cccc(OC)c2OC)N3)cc1 | 0% (inactive)
27 | COc1cc([C@@H]2Nc3ccc(S(=O)(=O)Nc4ccccc4F)cc3[C@@H]3C=CC[C@@H]32)cc(OC)c1OC | 5% (inactive)
28 | CC(=O)c1ccc2c(c1)C1C=CCC1C(c1cccc([N+](=O)[O-])c1)N2 (stereo not drawn) | 68% (active)
29 | COc1ccc2c(c1)c1c3n2CCNC3CCC1 (stereo not drawn) | 25% (inactive)
30 | CC1CCN(Cc2c(O)ccc3c4c(c(=O)oc23)CCC4)CC1 | 0% (inactive)
31 | Cc1c(Cc2ccccc2)c(=O)n2c([nH]c3ccccc32)c1C#N | 5% (inactive)
32 | COc1cc([N+](=O)[O-])cc2c1NC(c1ccccc1)C1CC=CC21 (stereo not drawn) | 0% (inactive)
33 | CCCNC(=O)c1ccc2c(c1)C1C3CCC(C3)C1C(c1ccccc1)N2 (stereo not drawn) | 67% (active)
34 | O=C(O)C1Nc2c(O)cccc2C2C=CCC12 (stereo not drawn) | 6% (inactive)
35 | Nc1ccc2nc3n(c(=O)c2c1)CCC3 | 34% (inactive)
36 | N#Cc1c2c(c(=O)n3c1[nH]c1ccccc13)CCCC2 | 23% (inactive)
37 | COc1ccc2[nH]c3c(c2c1)CCNC3=O | 21% (inactive)
38 | COc1ccc(-n2cc3c(c(C#N)c2=N)CC(C)(C)CC3=O)cc1 | 29% (inactive)
